A number with no mark means an inactive call. Calls of active or inactive are those of the source.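 The calls were made as follows: active = thallium flux through the channel raised or lowered by more than 3 SD from vehicle-only wells, actives on both sides; inactive = the rest.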
Each compound was assayed on F380Y/beta4 (assay: BK channel mutant inhibitors and activators – cell-based, U2OS BacMam, thallium flux, beta subunits, selectivity assay, profiling panel (AID 1259406;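 also: initial slope of Thallos dye fluorescence rise after thallium is added; log ratio against the mean of 0.3% DMSO vehicle wells on the same plate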)). Settings: U2OS BacMam BK variants, at 30 µM.

Row | SMILES | log fold change Tl+ flux
1 | COC(=O)c1ccc(C=Cc2cccc(Cl)c2)s1 | -0.264 (active)
2 | COc1ccc(C(=O)NNC(=O)c2c(OC)cc(C(F)(F)F)cc2C(F)(F)F)cc1 | 0.0361
3 | Cn1c(SCCS(=O)(=O)c2ccc(OC(F)(F)F)cc2)nnc1C(F)(F)F | 0.00857
4 | O=C(O)c1cccc(CSc2cccs2)c1 | 0.000664
5 | Cc1onc(-c2c(Cl)cccc2Cl)c1C1=NCCO1 | -0.0118
6 | CCOC(=O)c1cc(CC)sc1NC(=O)C(Cl)(Cl)Cl | 0.0374
7 | Cc1nn(-c2ccccc2)nc1C(=O)NNC(=O)CSCc1cccc2ccccc12 | -0.00465
8 | Cc1oc(S(=O)(=O)N2CCOCC2)cc1C(=O)Nc1ccc(F)cc1 | -0.000333
9 | Cc1ccc(S(=O)(=O)NC(=O)Nc2nc(-c3ccc(C)c(Cl)c3)c(C)s2)cc1 | 0.19 (active)
10 | CCCn1c(=O)c(Br)cn(-c2ccccc2C)c1=O | 0.00537
11 | CCOC(=O)Cn1c(-c2c(Cl)cccc2Cl)noc1=O | -0.00368
12 | Cc1nn(C)c(NCc2cccs2)c1[N+](=O)[O-] | 0.018
13 | Nc1ccc(Cl)cc1-c1nc2ccccc2[nH]1 | -0.0939 (active)
14 | COC(=O)CC1(C(=O)OC)Oc2ccc(Br)cc2C(=O)N1c1cccc(Cl)c1Cl (stereo not given) | -0.677 (active)
15 | Cc1c(C(=O)Nc2ccc(N3CCOCC3)c(Cl)c2)cnn1-c1ccc(F)cc1 | 0.0219
16 | CC(=O)OCC(OC(C)=O)C(OC(C)=O)C(OC(C)=O)C(C#N)OC(C)=O (stereo not given) | 0.0383
17 | C#CC1(NC(=O)c2ccc(-c3ccc(CC)cc3)cc2)CCCCC1 | 0.0366
18 | Cc1cnc(N)c(C)n1 | -0.0219
19 | CCOC(=O)c1ccc(N2CCOCC2)c(N=Cc2cc(Cl)cc(Cl)c2O)c1 | 0.0975 (active)
20 | O=C(CC(=O)NNC(=O)c1ccc(F)cc1)NNC(=O)c1ccc(F)cc1 | -0.0066

Row | SMILES | log fold change Tl+ flux
21 | Cc1ccccc1C=C1N=C(c2ccccc2)OC1=O | -0.0336
22 | O=C(CCn1nc(-c2ccc(F)cc2)ccc1=O)NCc1ccccc1 | -0.00672
23 | N=c1c(C(N)=O)cc2c(=O)n3ccccc3nc2n1Cc1ccco1 | -0.019
24 | Cc1nn(-c2ccccc2)nc1CNC(=O)COc1ccccc1 | -0.0891
25 | Cc1cc(C)n2nc(Sc3ncccc3[N+](=O)[O-])nc2n1 | 0.00857
26 | CCOC(=O)NN=C(C)C(C)=NNC(=O)OCC | -0.0305
27 | CC(C)(C)NC(=O)NCCO | -0.013
28 | Cc1ccccc1S(=O)(=O)NCc1ccc(N2CCN(C)CC2)cc1 | 0.0231
29 | CN(C1CCCCC1)S(=O)(=O)c1cccs1 | 0.000313
30 | O=C(CN1c2ccccc2Sc2ccccc21)NN=Cc1ccco1 | -0.113 (active)
31 | CC(=O)Nc1ccc(OCC(=O)N2CCN(c3ncc(C(F)(F)F)cc3Cl)CC2)cc1 | 0.125 (active)
32 | Cc1ccc(S(=O)(=O)Oc2c(Cc3ccccc3)c(=O)n(C)c3ccccc23)cc1 | 0.0237
33 | CCN1CCC(O)(C#Cc2ccccc2)CC1 | -0.0547
34 | O=C(OCCSc1sccc1[N+](=O)[O-])c1ccc(Cl)cc1 | -0.0285
35 | Oc1c(Cl)cc(Cl)cc1C=Nc1nccs1 | 0.105 (active)
36 | Cc1cc(NC(=O)Nc2nc(-c3ccc(C)c(Cl)c3)c(C)s2)c(C(F)(F)F)o1 | -0.0149
37 | COCCCNC(=O)C(C#N)=CN(C)C | 0.0041
38 | O=C1c2cc(S(=O)(=O)O)ccc2CCC1S(=O)(=O)O (stereo not given) | 0.0447
39 | CN(C)c1ccc(C=NNC(N)=S)c(Cl)c1 | 0.174 (active)
40 | CC(C)=CC(C)=NNc1c([N+](=O)[O-])cc(C(F)(F)F)cc1[N+](=O)[O-] | 0.0221

Each compound was assayed against Calcium-activated potassium channel subunit alpha-1 (Homo sapiens) + Leucine-rich repeat-containing protein 26 (Homo sapiens) (UniProt Q12791+Q2I0M4) in the same assay as above. Settings: U2OS BacMam BK variants, F380Y/Slo1WT/gamma1, at 30 µM.
Calcium-activated potassium channel subunit alpha-1 (Homo sapiens) + Leucine-rich repeat-containing protein 26 (Homo sapiens), sequence (Q2I0M4 whole entry, looked up, one chain of several): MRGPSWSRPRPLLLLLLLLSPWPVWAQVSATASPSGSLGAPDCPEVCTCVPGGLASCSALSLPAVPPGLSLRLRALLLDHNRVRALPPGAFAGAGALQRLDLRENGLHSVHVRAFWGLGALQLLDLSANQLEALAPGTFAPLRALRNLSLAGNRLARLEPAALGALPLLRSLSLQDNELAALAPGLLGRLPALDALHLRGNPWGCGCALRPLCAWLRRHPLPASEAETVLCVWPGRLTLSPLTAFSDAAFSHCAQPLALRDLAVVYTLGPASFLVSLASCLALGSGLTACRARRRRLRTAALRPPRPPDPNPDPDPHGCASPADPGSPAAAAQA

Row | SMILES | log fold change Tl+ flux
41 | COC(=O)c1ccc(C=Cc2cccc(Cl)c2)s1 | -0.421 (active)
42 | COc1ccc(C(=O)NNC(=O)c2c(OC)cc(C(F)(F)F)cc2C(F)(F)F)cc1 | 0.00672
43 | Cn1c(SCCS(=O)(=O)c2ccc(OC(F)(F)F)cc2)nnc1C(F)(F)F | -0.00452
44 | O=C(O)c1cccc(CSc2cccs2)c1 | 0.0207
45 | Cc1onc(-c2c(Cl)cccc2Cl)c1C1=NCCO1 | -0.0114
46 | CCOC(=O)c1cc(CC)sc1NC(=O)C(Cl)(Cl)Cl | 0.0144
47 | Cc1nn(-c2ccccc2)nc1C(=O)NNC(=O)CSCc1cccc2ccccc12 | -0.0205
48 | Cc1oc(S(=O)(=O)N2CCOCC2)cc1C(=O)Nc1ccc(F)cc1 | 0.0253
49 | Cc1ccc(S(=O)(=O)NC(=O)Nc2nc(-c3ccc(C)c(Cl)c3)c(C)s2)cc1 | 0.156 (active)
50 | CCCn1c(=O)c(Br)cn(-c2ccccc2C)c1=O | -0.011
51 | CCOC(=O)Cn1c(-c2c(Cl)cccc2Cl)noc1=O | -0.0669
52 | Cc1nn(C)c(NCc2cccs2)c1[N+](=O)[O-] | 0.0148
53 | Nc1ccc(Cl)cc1-c1nc2ccccc2[nH]1 | -0.0918
54 | COC(=O)CC1(C(=O)OC)Oc2ccc(Br)cc2C(=O)N1c1cccc(Cl)c1Cl (stereo not given) | -0.246 (active)
55 | Cc1c(C(=O)Nc2ccc(N3CCOCC3)c(Cl)c2)cnn1-c1ccc(F)cc1 | -0.0278
56 | CC(=O)OCC(OC(C)=O)C(OC(C)=O)C(OC(C)=O)C(C#N)OC(C)=O (stereo not given) | -0.00671
57 | C#CC1(NC(=O)c2ccc(-c3ccc(CC)cc3)cc2)CCCCC1 | 0.047
58 | Cc1cnc(N)c(C)n1 | 0.00805
59 | CCOC(=O)c1ccc(N2CCOCC2)c(N=Cc2cc(Cl)cc(Cl)c2O)c1 | 0.0345
60 | O=C(CC(=O)NNC(=O)c1ccc(F)cc1)NNC(=O)c1ccc(F)cc1 | -0.0103

Row | SMILES | log fold change Tl+ flux
61 | Cc1ccccc1C=C1N=C(c2ccccc2)OC1=O | -0.00351
62 | O=C(CCn1nc(-c2ccc(F)cc2)ccc1=O)NCc1ccccc1 | 0.0366
63 | N=c1c(C(N)=O)cc2c(=O)n3ccccc3nc2n1Cc1ccco1 | -0.0157
64 | Cc1nn(-c2ccccc2)nc1CNC(=O)COc1ccccc1 | -0.0325
65 | Cc1cc(C)n2nc(Sc3ncccc3[N+](=O)[O-])nc2n1 | 0.0468
66 | CCOC(=O)NN=C(C)C(C)=NNC(=O)OCC | -0.00664
67 | CC(C)(C)NC(=O)NCCO | -0.0499
68 | Cc1ccccc1S(=O)(=O)NCc1ccc(N2CCN(C)CC2)cc1 | 0.0153
69 | CN(C1CCCCC1)S(=O)(=O)c1cccs1 | -0.00414
70 | O=C(CN1c2ccccc2Sc2ccccc21)NN=Cc1ccco1 | 0.0102
71 | CC(=O)Nc1ccc(OCC(=O)N2CCN(c3ncc(C(F)(F)F)cc3Cl)CC2)cc1 | 0.039
72 | Cc1ccc(S(=O)(=O)Oc2c(Cc3ccccc3)c(=O)n(C)c3ccccc23)cc1 | -0.018
73 | CCN1CCC(O)(C#Cc2ccccc2)CC1 | 0.00398
74 | O=C(OCCSc1sccc1[N+](=O)[O-])c1ccc(Cl)cc1 | -0.0095
75 | Oc1c(Cl)cc(Cl)cc1C=Nc1nccs1 | 0.0431
76 | Cc1cc(NC(=O)Nc2nc(-c3ccc(C)c(Cl)c3)c(C)s2)c(C(F)(F)F)o1 | 0.0333
77 | COCCCNC(=O)C(C#N)=CN(C)C | -0.0197
78 | O=C1c2cc(S(=O)(=O)O)ccc2CCC1S(=O)(=O)O (stereo not given) | -0.0209
79 | CN(C)c1ccc(C=NNC(N)=S)c(Cl)c1 | -0.221 (active)
80 | CC(C)=CC(C)=NNc1c([N+](=O)[O-])cc(C(F)(F)F)cc1[N+](=O)[O-] | -0.0328
